Data taken from PubChem BioAssay AID489036 (National Center for Advancing Translational Sciences (NCATS), 2010).
Records with an inconclusive call do not appear. The source made the active and inactive calls. Calls come from the whole dose curve; as a rule, active = well fitted inhibition curve with a large enough effect; inconclusive = small, poorly fitted or top-dose-only effect, or effect the other way; inactive = flat fitted curve, though single readings scatter.

Assay: VP16 selectivity assay for inhibitors of ROR gamma transcriptional activity
Settings: Drosophila Schneider Gal4-VP16 UAS-luciferase reporter, 20 h; series mostly up to 92.2 µM; activity change, negative = inhibition: at the top concentration
How it was run: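 Drosophila Schneider cells stably expressing a Gal4-VP16 fusion under a metallothionein promoter and a UAS-driven Photinus luciferase reporter. Compound preincubated 1 hr, copper sulfate added (700 uM final), then 20 hr at ambient temperature before luminescence read.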

Row | SMILES | activity change, negative = inhibition | Potency
1 | CC(C)[C@H](NC(=O)C1CCN(C(=O)[C@@H]2CCCN2C(=O)OC(C)(C)C)CC1)C(=O)NCc1ccc(F)cc1 | 13% (inactive) | –
2 | COc1cc(O)c(C(CC(=O)N2CC(C)CC(C)C2)c2ccc(O)cc2)c(OC)c1 (centres undefined) | 12.5% (inactive) | –
3 | Cc1ccc(OCCCC(=O)Nc2nc3ccccc3[nH]2)cc1 | – | 18.2 µM (active)
4 | COc1cc(O)c(C(CC(=O)N2CCCC(COc3ccc(F)cc3)C2)c2ccc3c(c2)OCO3)c(OC)c1 (centres undefined) | -6.39% (inactive) | –
5 | CCOc1ccc(-c2cc(CCCC(=O)NCc3cccnc3)no2)cc1 | – | 2.88 µM (active)
6 | COc1cc(O)c(C(CC(=O)N2CCC(c3ccccc3)CC2)c2ccc(C)cc2)c(OC)c1 (centres undefined) | -9.66% (inactive) | –
7 | COc1cc(O)c(C(CC(=O)N2CCCC(C)C2)c2ccc3c(c2)OCO3)c(OC)c1 (centres undefined) | 10.9% (inactive) | –
8 | O=C(CCCN1C(=O)/C(=C/c2ccccc2Cl)SC1=S)Nc1cccnc1 | – | 28.8 µM (active)
9 | COc1ccc(C(CC(=O)N2CCCC(C)C2)c2ccccc2)cc1 (centres undefined) | -64.7% (inactive) | –
10 | COc1cc(O)c(C(CC(=O)N2CCC(C)CC2)c2ccc(C)cc2)c(OC)c1 (centres undefined) | 11.5% (inactive) | –
11 | COc1cc(O)c(C(CC(=O)N2CCCC(CO)C2)c2ccc3c(c2)OCO3)c(OC)c1 (centres undefined) | -18.2% (inactive) | –
12 | COc1cc(O)c(C(CC(=O)N2CCC(C)CC2)c2ccc3c(c2)OCO3)c(OC)c1 (centres undefined) | – | inactive
13 | COc1ccccc1CNC(=O)[C@@H](NC(=O)C1CCN(C(=O)[C@@H]2CCCN2C(=O)OC(C)(C)C)CC1)C(C)C | 6.66% (inactive) | –
14 | CC1CCCN(C(=O)CC(c2ccc3c(c2)OCO3)c2c(O)cccc2Cl)C1 (centres undefined) | – | 40.7 µM (active)
15 | COc1cc(O)c(C(CC(=O)N2CCCC(C)C2)c2cccc3ccccc23)c(OC)c1 (centres undefined) | -28.4% (inactive) | –
16 | COc1cc(O)c(C(CC(=O)Nc2ccc(C)cc2)c2ccc3c(c2)OCO3)c(OC)c1 (centres undefined) | – | 40.7 µM (active)
17 | COc1cc(OC)c(C(CC(=O)N2CC(C)CC(C)C2)c2ccc3c(c2)OCO3)c(OCC(N)=O)c1 (centres undefined) | -8.5% (inactive) | –
18 | COc1cc(O)c(C(CC(=O)N2CCC(C)CC2)c2ccc(OC)c(OC)c2)c(OC)c1 (centres undefined) | 23% (inactive) | –
19 | C#CCOc1cc(OC)cc(OC)c1C(CC(=O)N1CCCC(C)C1)c1ccc2c(c1)OCO2 (centres undefined) | – | 45.7 µM (active)
20 | CCn1cc(C(=O)O)c(=O)c2cnc(N3CCN(C(=S)NC(=O)c4ccccc4)CC3)nc21 | – | 20.4 µM (active)
21 | O=C(/C=C/c1ccc(S(=O)(=O)N2CCOCC2)cc1)NC(=S)Nc1ccc(N2CCOCC2)cc1 | – | 20.4 µM (active)
22 | Cc1cc(C)n(-c2nc(SCC(=O)O)c3c4c(sc3n2)CCCC4)n1 | – | 16.2 µM (active)
23 | COc1cc(O)c(C(CC(=O)N2CCCC(C)C2)c2ccc(OC)c(OC)c2)c(OC)c1 (centres undefined) | 13.1% (inactive) | –
24 | COc1cc(O)c(C(CC(=O)N(Cc2ccccc2)Cc2ccccc2)c2ccc3c(c2)OCO3)c(OC)c1 (centres undefined) | -7.83% (inactive) | –
25 | CC1CCCN(C(=O)CC(c2ccc3c(c2)OCO3)c2ccc(O)cc2O)C1 (centres undefined) | -16.7% (inactive) | –
26 | COCC1CCCN(C(=O)CC(c2ccc3c(c2)OCO3)c2c(O)cc(OC)cc2OC)C1 (centres undefined) | -15.9% (inactive) | –
27 | CC(C)(C)OC(=O)N1CCC[C@H]1C(=O)N1CCC(C(=O)N[C@H](Cc2ccccc2)C(=O)NCc2ccc(F)cc2)CC1 | -14.9% (inactive) | –
28 | COc1cc(O)c(C(CC(=O)N2CCC(c3ccccc3)CC2)c2ccc(OC)c(OC)c2)c(OC)c1 (centres undefined) | -1.5% (inactive) | –
29 | COC(=O)Cn1c(CN2CCc3ccccc3C2)nc2c1c(=O)n(C)c(=O)n2C | – | 9.11 µM (active)
